This note sets out measurements from PubChem BioAssay (NCI).

Compounds without any hit were thinned out: in the full panel of roughly 83,000, 20% have a hit.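 Values shown are percent growth following 48 h exposure of cells in 96-well plates to a single concentration of compound; below 10 was considered active.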 The source made the active and inactive calls.

This assay relates to HL-60(TB) leukemia. As to the kind of experiment: NCI-60 one-dose screen, 48 h (100 = growth as untreated, 0 = no growth, -100 = all killed). As to conditions: 10 µM unless noted.
Consider `Fc1cc2[nH]ncc2c2c3c(c(-c4cn[nH]c4C(F)(F)F)nc12)CCCC3`, for which the growth was -9.67% (active).

As for `COCCCN1CC(O)=C(c2nc(-c3ccc(C)cc3)cs2)C1=N`, the growth is 84.9% (inactive).

`COc1ccc(C(=O)CSc2nc(-c3cc(OC)ccc3OC)cc(-c3ccc(Cl)cc3)c2C#N)cc1`: the growth was 106% (inactive).
